We go through 6 compounds from the supplement of paper PMC12494721.

Common to all, as to settings: incubation time: 27 h, anaerobic, 37 °C
Experiment [1] has as its system Clostridium sporogenes DSM 1664. Kind of experiment: growth (OD595) fold change vs plate DMSO controls (fold change (ratio)); higher = more growth. An outline of the steps: (§1)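 Growth is calculated as fold change against the median of the DMSO control wells on each plate. Readings at 595 nm from anaerobic mGAM cultures (96-well, 27 h, 37 °C) were blank-subtracted, background-corrected with 20 µM compound solutions in water, and converted to OD by a calibration factor of 5. Fold changes above 1.5 were recorded as NA, and results are means of 2 biological replicates.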

In experiment [2] the test system is Escherichia coli IAI1. The experiment is described as above. An outline of the steps:
as §1

The subject of experiment [3] is Klebsiella aerogenes DSM 30053. The experiment is described as above. The method, boiled down: as §1
The test system of experiment [4] is Klebsiella aerogenes DSM 30053. In words: fold change of Histamine concentration vs plate DMSO controls (fold change (ratio)); higher = more amine produced, active = hit call of the paper (significant change in both replicates, either direction). The method, boiled down: (§2)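 Extracts of whole anaerobic mGAM cultures were analysed for amines by LC–triple-quadrupole MS with dynamic MRM and external calibration curves, with drift corrected within batch. Four gut strains were grown at 37 °C for 27 h in 80 µL wells with compounds at 20 µM final, sweeteners at 50 µM final. Each value expresses fold change over plate DMSO controls. The average of 2 biological replicates is shown.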

Experiment [5] has as its system Clostridium sporogenes DSM 1664. Kind of experiment: fold change of Tryptamine concentration vs plate DMSO controls (fold change (ratio)); higher = more amine produced, active = hit call of the paper (significant change in both replicates, either direction). The method, boiled down:
as §2

Experiment [6] deals with Ruminococcus gnavus DSM 108212. The experiment is described as above. An outline of the steps:
as §2

Experiment [7] concerns Escherichia coli IAI1. Kind of experiment: fold change of Putrescine concentration vs plate DMSO controls (fold change (ratio)); higher = more amine produced, active = hit call of the paper (significant change in both replicates, either direction). The method, boiled down: as §2
For experiment [8], the system named is Klebsiella aerogenes DSM 30053. The experiment is described as above. The method, boiled down: as §2
Experiment [9] has as its system Escherichia coli IAI1. In words: fold change of Cadaverine concentration vs plate DMSO controls (fold change (ratio)); higher = more amine produced, active = hit call of the paper (significant change in both replicates, either direction). The method, boiled down: as §2
The test system of experiment [10] is Klebsiella aerogenes DSM 30053. Described as above. The method, boiled down:
as §2

Experiment [11] concerns Ruminococcus gnavus DSM 108212. Kind of experiment: fold change of 2-Phenylethylamine concentration vs plate DMSO controls (fold change (ratio)); higher = more amine produced, active = hit call of the paper (significant change in both replicates, either direction). An outline of the steps: as §2
The subject of experiment [12] is Ruminococcus gnavus DSM 108212. Kind of experiment: growth (OD595) fold change vs plate DMSO controls (fold change (ratio)); higher = more growth. The method, boiled down:
as §1

Each structure is given as a SMILES string. Where a name gives a salt, the structure may show the parent alone.

For the compound `CC(C)(C)CC(C)(C)c1ccc(OCCOCC[N+](C)(C)Cc2ccccc2)cc1` [Benzethonium chloride] (20 µM), the growth in [1] is 0.869; in the experiment on Escherichia coli IAI1 [2], 0.964; in experiment [3], 1.02. Further, the “fold change of Histamine concentration” value in [4] was 1.07 (inactive). Besides, the “fold change of Tryptamine concentration” value in [5] is 0.956 (inactive); in [6] it was 0.866 (inactive). In addition, the “fold change of Putrescine concentration” value in the experiment with Escherichia coli IAI1 [7] was 0.975 (inactive); in [8] it was 1.01 (inactive). Further, the “fold change of Cadaverine concentration” value with Escherichia coli IAI1 [9] is 1.02 (inactive); in experiment [10], 0.988 (inactive). In addition, the “fold change of 2-Phenylethylamine concentration” value in experiment [11] is 0.895 (inactive).
In the case of `C[C@@H]1CN(c2c(F)c(N)c3c(=O)c(C(=O)O)cn(C4CC4)c3c2F)C[C@H](C)N1` [Sparfloxacin] (20 µM), the growth in experiment [1] came out at 0.0221; with Escherichia coli IAI1 [2], 0.0499; in experiment [3], 0.286. For the same compound, the “fold change of Histamine concentration” value in experiment [4] was 0.286 (active). Moreover, the entries for the “fold change of Tryptamine concentration” value in experiment [5] and in experiment [6] were 0.0593 (active) and 0.763 (active), respectively. In addition, the “fold change of Putrescine concentration” value in the experiment on Escherichia coli IAI1 [7] was 0.942 (inactive); in experiment [8], 1.16 (inactive). Also, the “fold change of Cadaverine concentration” value in the experiment on Escherichia coli IAI1 [9] was 0.264 (active); in [10], 0.973 (inactive). Moreover, the “fold change of 2-Phenylethylamine concentration” value in [11] is 0.829 (inactive).
As to `O=C1CN(/N=C/c2ccc([N+](=O)[O-])o2)C(=O)N1` [Nitrofurantoin] (20 µM), the figures for the growth (in experiment [1]; with Escherichia coli IAI1 [2]; in experiment [3]) were 1.01, 0.997 and 0.868, respectively. Further, the “fold change of Histamine concentration” value in experiment [4] was 1.07 (inactive). The entries for the “fold change of Tryptamine concentration” value in experiment [5] and in [6] were 0.931 (inactive) and 0.808 (inactive), respectively. For the same compound, the “fold change of Putrescine concentration” value with Escherichia coli IAI1 [7] was 0.729 (active); in experiment [8], 0.962 (inactive). In addition, the “fold change of Cadaverine concentration” value is 1.81 (active) with Escherichia coli IAI1 [9] and 0.997 (inactive) in experiment [10]. Also, in experiment [11], the “fold change of 2-Phenylethylamine concentration” value was 0.923 (inactive).
As to `CCCCNC(=N)NC(=N)N` [Buformin] (20 µM), the growth was found to be 1.02 in [1], 0.988 in the experiment with Escherichia coli IAI1 [2], 0.986 in experiment [3] and 1 in experiment [12]. In addition, in experiment [4], the “fold change of Histamine concentration” value was 1.03 (inactive). The “fold change of Tryptamine concentration” value was 1.05 (inactive) in experiment [5] and 0.934 (inactive) in [6]. In addition, the “fold change of Putrescine concentration” value (with Escherichia coli IAI1 [7]; in experiment [8]) was 1.01 (inactive) in each case. The “fold change of Cadaverine concentration” value is 1.03 (inactive) in the experiment on Escherichia coli IAI1 [9] and 1 (inactive) in [10]. The “fold change of 2-Phenylethylamine concentration” value in experiment [11] was 0.915 (inactive).
Turning to `NC(=O)c1cc[n+](CC2=C(C(=O)[O-])N3C(=O)[C@@H](NC(=O)[C@@H](c4ccccc4)S(=O)(=O)O)[C@H]3SC2)cc1` [Cefsulodin sodium salt] (20 µM), the growth in [1] came to 0.613; with Escherichia coli IAI1 [2], 0.995; in [3], 1.02. Moreover, the “fold change of Histamine concentration” value in experiment [4] was 1 (inactive). The “fold change of Tryptamine concentration” value in experiment [5] is 0.876 (inactive); in experiment [6], 0.796 (active). The “fold change of Putrescine concentration” value with Escherichia coli IAI1 [7] was 0.97 (inactive); in experiment [8] it was 1.01 (inactive). For the same compound, the “fold change of Cadaverine concentration” value is 1.07 (inactive) in the experiment with Escherichia coli IAI1 [9] and 1 (inactive) in experiment [10]. The “fold change of 2-Phenylethylamine concentration” value in [11] is 0.886 (inactive).
Consider `Nc1nc2[nH]cc(CCc3ccc(C(=O)N[C@@H](CCC(=O)O)C(=O)O)cc3)c2c(=O)[nH]1` [Pemetrexed disodium] (20 µM), for which the growth in [1] amounted to 1.11; in the experiment with Escherichia coli IAI1 [2] it was 1.25; in experiment [3], 0.529. In addition, the “fold change of Histamine concentration” value in experiment [4] is 0.471 (inactive). Also, the “fold change of Tryptamine concentration” value in [5] is 1.04 (inactive); in [6], 0.788 (inactive). Besides, the “fold change of Putrescine concentration” value in the experiment on Escherichia coli IAI1 [7] is 1.07 (inactive); in experiment [8] it was 0.577 (inactive). Further, the results for the “fold change of Cadaverine concentration” value (in the experiment with Escherichia coli IAI1 [9]; in experiment [10]) were 0.876 (inactive) and 0.663 (inactive), respectively. In [11], the “fold change of 2-Phenylethylamine concentration” value was 0.811 (inactive).
